Assay [1] deals with T1, Serine/threonine-protein kinase TBK1 (Homo sapiens) (UniProt Q9UHD2).
T1 sequence (whole entry): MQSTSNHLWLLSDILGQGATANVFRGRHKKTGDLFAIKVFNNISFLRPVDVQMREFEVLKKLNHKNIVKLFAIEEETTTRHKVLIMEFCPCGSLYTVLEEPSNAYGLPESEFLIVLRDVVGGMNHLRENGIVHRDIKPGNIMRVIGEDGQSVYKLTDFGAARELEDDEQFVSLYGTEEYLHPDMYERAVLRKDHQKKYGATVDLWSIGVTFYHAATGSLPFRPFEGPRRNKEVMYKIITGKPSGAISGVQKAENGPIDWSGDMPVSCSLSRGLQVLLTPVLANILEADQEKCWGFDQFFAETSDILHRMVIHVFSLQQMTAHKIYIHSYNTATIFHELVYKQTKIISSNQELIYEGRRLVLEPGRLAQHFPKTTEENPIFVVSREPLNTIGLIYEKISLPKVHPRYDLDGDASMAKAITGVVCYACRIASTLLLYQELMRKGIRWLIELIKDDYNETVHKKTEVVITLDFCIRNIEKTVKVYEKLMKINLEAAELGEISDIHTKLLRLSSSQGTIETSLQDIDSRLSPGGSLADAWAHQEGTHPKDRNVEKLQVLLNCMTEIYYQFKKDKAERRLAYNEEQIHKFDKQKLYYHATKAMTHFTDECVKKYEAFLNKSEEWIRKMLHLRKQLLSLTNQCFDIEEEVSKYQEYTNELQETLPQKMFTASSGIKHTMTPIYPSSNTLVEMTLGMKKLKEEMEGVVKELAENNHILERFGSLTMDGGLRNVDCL
The conditions noted are these: at 1 µM.

In assay [2] the target is T1, Serine/threonine-protein kinase TBK1 (Homo sapiens). The conditions noted are these: at 10 µM.
For assay [3], the target named is T2, TGF-beta receptor type-1 (Homo sapiens) (UniProt P36897).
T2 sequence (whole entry): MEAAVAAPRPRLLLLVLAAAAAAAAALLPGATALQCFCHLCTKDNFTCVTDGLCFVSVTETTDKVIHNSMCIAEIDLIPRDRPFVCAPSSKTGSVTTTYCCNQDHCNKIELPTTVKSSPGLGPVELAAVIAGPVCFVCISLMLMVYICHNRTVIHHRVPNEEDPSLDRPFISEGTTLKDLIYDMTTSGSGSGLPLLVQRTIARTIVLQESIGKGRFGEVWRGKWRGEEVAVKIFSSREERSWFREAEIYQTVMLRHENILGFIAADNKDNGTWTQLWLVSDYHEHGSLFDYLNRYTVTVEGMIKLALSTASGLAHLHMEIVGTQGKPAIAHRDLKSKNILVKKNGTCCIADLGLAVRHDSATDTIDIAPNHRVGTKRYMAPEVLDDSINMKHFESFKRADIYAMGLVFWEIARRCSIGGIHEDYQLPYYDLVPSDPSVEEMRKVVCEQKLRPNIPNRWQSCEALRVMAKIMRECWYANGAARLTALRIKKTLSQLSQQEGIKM
The note with it: at 1 µM.

Assay [4] has as its target T2, TGF-beta receptor type-1 (Homo sapiens). The conditions noted are these: at 10 µM.
In assay [5] the target is Insulin-like growth factor 1 receptor (Homo sapiens) (UniProt P08069). The note with it: at 1 µM.
Sequence of Insulin-like growth factor 1 receptor (Homo sapiens) (P08069 31-736 limits assumed): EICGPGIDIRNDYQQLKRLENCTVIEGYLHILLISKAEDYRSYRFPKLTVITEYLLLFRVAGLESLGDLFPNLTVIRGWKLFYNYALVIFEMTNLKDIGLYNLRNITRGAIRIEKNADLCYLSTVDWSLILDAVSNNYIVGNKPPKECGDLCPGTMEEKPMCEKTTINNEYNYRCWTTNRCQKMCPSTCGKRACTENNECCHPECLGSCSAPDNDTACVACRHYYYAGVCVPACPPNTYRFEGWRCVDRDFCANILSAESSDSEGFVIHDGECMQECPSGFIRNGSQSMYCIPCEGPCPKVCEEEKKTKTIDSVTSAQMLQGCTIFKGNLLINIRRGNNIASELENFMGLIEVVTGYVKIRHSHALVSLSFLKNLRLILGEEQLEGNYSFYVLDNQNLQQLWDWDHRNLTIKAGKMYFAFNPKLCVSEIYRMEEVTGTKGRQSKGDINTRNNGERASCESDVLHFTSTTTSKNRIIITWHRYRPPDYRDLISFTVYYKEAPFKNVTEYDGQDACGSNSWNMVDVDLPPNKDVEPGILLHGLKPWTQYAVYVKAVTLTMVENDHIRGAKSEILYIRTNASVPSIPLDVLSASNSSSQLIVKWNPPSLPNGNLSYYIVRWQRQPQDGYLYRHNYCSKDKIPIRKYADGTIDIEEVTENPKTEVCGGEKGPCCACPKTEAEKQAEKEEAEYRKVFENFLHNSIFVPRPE
Sequence of Insulin-like growth factor 1 receptor (Homo sapiens) (P08069 741-1367 limits assumed): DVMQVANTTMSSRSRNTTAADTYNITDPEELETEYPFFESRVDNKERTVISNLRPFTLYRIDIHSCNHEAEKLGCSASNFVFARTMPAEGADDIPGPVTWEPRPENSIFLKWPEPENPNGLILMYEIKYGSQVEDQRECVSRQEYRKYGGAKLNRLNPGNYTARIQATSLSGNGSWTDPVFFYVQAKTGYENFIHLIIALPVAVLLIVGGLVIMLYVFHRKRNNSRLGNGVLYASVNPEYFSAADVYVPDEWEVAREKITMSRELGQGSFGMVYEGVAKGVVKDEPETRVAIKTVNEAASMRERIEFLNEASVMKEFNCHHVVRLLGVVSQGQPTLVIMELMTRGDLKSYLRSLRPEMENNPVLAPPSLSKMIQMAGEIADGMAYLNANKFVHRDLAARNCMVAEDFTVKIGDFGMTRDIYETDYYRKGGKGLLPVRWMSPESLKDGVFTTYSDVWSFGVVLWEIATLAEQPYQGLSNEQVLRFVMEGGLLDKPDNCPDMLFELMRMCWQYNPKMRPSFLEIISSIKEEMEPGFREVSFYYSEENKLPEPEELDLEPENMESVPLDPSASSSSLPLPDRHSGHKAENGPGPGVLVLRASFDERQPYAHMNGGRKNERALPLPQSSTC
The target is the same in assay [6]. The conditions noted are these: at 10 µM.
The target in assay [7] is T3, Inhibitor of nuclear factor kappa-B kinase subunit alpha (Homo sapiens) (UniProt O15111).
T3 sequence (whole entry): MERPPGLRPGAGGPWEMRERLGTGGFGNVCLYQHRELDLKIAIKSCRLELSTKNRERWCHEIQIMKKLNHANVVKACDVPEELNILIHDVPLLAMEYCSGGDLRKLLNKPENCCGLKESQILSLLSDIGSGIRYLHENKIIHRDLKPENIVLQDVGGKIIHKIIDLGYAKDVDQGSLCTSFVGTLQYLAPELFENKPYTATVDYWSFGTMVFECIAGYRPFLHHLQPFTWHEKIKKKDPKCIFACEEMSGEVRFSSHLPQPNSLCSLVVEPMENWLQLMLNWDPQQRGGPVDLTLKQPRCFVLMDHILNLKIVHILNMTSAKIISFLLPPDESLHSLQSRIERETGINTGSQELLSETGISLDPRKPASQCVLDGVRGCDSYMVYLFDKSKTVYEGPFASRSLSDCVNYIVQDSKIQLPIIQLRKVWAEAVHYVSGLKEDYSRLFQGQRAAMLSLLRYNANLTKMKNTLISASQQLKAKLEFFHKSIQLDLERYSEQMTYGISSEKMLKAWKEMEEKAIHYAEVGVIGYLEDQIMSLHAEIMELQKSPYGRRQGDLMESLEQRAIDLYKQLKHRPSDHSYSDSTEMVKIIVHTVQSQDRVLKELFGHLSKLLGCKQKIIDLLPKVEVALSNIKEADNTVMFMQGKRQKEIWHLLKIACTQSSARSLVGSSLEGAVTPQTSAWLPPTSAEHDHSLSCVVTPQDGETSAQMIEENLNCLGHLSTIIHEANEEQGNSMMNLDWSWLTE
The note with it: at 1 µM.

Assay [8] has as its target T3, Inhibitor of nuclear factor kappa-B kinase subunit alpha (Homo sapiens). The note with it: at 10 µM.
The target in assay [9] is T4, Inhibitor of nuclear factor kappa-B kinase subunit beta (Homo sapiens) (UniProt O14920).
T4 sequence (whole entry): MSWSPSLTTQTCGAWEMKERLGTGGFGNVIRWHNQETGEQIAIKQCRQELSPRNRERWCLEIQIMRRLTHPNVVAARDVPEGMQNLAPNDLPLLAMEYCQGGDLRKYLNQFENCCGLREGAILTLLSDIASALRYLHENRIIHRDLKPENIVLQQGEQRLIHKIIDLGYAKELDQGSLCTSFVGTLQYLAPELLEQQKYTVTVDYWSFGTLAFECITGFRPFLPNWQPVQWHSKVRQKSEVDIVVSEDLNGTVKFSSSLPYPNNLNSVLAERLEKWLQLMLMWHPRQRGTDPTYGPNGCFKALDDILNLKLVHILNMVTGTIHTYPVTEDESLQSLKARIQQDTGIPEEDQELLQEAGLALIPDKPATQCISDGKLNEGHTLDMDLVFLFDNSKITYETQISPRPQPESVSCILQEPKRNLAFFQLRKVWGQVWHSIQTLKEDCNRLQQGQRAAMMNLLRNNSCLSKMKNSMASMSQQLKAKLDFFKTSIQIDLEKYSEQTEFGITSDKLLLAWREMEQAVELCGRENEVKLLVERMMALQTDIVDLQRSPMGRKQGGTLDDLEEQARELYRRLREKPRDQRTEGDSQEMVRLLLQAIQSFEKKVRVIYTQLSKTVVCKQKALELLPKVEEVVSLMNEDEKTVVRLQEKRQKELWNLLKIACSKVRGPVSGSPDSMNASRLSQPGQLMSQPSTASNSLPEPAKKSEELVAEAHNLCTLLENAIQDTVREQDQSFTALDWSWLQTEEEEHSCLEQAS
The conditions noted are these: at 10 µM.

The record followed here is ChEMBL document CHEMBL2218924, “A broad activity screen in support of a chemogenomic map for kinase signalling research and drug discovery” (Biochem J, 2013).

Take `Nc1cccc(-c2cc3c(Oc4cccc(O)c4)ncnc3[nH]2)c1`: the residual activity (commonly the signal under treatment as a percentage of the control signal) in assay [1] stood at 70%; in [2] it was 19%; in assay [3], 101%; in assay [4], 56%; in assay [5], 105%; in [6] it was 85%. Also, the residual activity in [7] is 88%; in assay [8] it was 78%; in assay [9], 91%.
